# A selection: hits, their analogues and other compounds. The true share with any hit is near 5.8%.
# Bst PK mod – Pyruvate Kinase; 1.2% of 51,000 active; purified pyruvate kinase, luminescence ATP production; ribose 5-phosphate activator present at AC10; Potency, µM; in the data active = potency below about 11 µM; inconclusive = mostly about 12 µM to 25 µM;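 the screen sought inhibitors and activators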;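 also: scaled between full activation by ribose 5 phosphate and full inhibition by luteolin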
# TSHR agonist – qHTS Assay for Agonists of the Thyroid Stimulating Hormone Receptor. HEK293-CNG-TSHR cells (CNG channel as cAMP sensor), membrane potential dye, cAMP. AID 926, 2007. Thyrotropin receptor (Homo sapiens), P16473. Potency, µM (titrated, usually from 57.1 µM), inactives show at the top dose activation, hits mostly activators. 0.48% of 73,000 active; active = well fitted activation curve with a large enough effect in the main read-out, with a control signal flat, not every such curve was filed as active; inconclusive = small, poorly fitted or top-dose-only effect, or a change in a side signal; inactive = no such curve, though single readings can be large or run the other way; % of control where 0% means no effect;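 also: the control signal comes from parental cells without the receptor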
#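 HEK 293 cells stably expressing TSHR and a cAMP-gated CNG channel; parental CNG-only cells as counterscreen. Cells preloaded 60 min with membrane potential dye plus 100 uM RO 20-1724, then compound 30 min; fluorescence read at 590 nm.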
# HEK293 cAMP ctrl – qHTS Assay for Agonists of the Thyroid Stimulating Hormone Receptor: Activators of Intracellular cAMP Concentrations in Parental HEK 293; parental HEK293 CNG cAMP sensor, membrane potential fluorescence; Potency, µM (highest dose often 57.1 µM), for the others: top-dose activation, most hits filed as activators; 2.5% of 73,000 active; also: % of control where 0% means no effect; nearly all actives have a fitted effect of over 55% in size
#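 Parental HEK 293 cells stably expressing a cAMP-gated CNG channel were loaded with membrane potential dye containing 100 uM RO 20-1724 for 60 min. Compound added for 30 min; depolarization read as fluorescence intensity at 590 nm.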
# FLuc inh – qHTS Assay for Inhibitors of Firefly Luciferase | Potency, µM (titrated, usually from 57.1 µM), inactives show at the top dose activity change, negative = inhibition, hits mostly inhibitors | 2.2% of 72,000 active | purified firefly luciferase, luminescence, 8 min; also: % is scaled to controls: 0 for no effect and ±100 for the full control effect; nearly all actives have a fitted effect of over 40% in size
#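 Here, luciferase activity is measured as luminescence following an 8 min room-temperature reaction at 10 uM ATP, pH 7.2. Every library sample is titrated.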
# GBA activity – Glucocerebrosidase | Potency, µM | AID 360, 2006 | 1.1% of 48,000 active | purified enzyme, resorufin glucoside fluorescence (screen aimed at inhibitors), 20 min | Lysosomal acid glucosylceramidase (Homo sapiens), P04062; in the data active = potency below about 15 µM; inconclusive = mostly about 16 µM to 33 µM;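 also: the screen sought inhibitors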
# Target sequence (P04062 whole entry, looked up): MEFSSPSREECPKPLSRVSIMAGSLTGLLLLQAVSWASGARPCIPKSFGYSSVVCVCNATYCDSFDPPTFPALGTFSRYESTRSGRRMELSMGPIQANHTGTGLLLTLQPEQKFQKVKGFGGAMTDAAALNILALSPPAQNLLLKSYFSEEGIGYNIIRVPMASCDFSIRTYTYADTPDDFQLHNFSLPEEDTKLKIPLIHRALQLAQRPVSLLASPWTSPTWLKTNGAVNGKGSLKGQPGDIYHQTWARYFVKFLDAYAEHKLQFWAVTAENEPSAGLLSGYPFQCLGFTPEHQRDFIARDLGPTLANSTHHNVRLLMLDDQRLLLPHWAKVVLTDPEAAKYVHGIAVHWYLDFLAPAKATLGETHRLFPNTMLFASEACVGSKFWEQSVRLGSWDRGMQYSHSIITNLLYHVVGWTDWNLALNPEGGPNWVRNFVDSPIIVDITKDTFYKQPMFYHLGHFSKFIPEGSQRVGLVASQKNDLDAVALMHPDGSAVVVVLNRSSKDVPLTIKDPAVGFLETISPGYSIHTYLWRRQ
#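 Compounds titrated against 0.2 nM normal enzyme, 30 uM resorufin beta-D-glucopyranoside substrate, citrate/phosphate buffer with taurocholate and tween-20, pH 5.9. Reaction ran 20 min at room temperature; fluorescence (Ex 548/Em 600) gave AC50.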
# An asterisk follows results filed as active; i = inactive; ? = inconclusive; . = not tested or not shown; [ ] = dose if it differs, or a comment. Unless noted, calls follow the shape of the dose curve; as a rule, active = well fitted curve in the direction sought with a large enough effect; inconclusive = small, poorly fitted or top-dose-only effect, or another doubt; inactive = no such curve, though single readings can be large; an effect the other way counts as inactive or inconclusive. Potency is read from the fitted curve at half-maximal effect.
SMILES,Bst PK mod,TSHR agonist,HEK293 cAMP ctrl,FLuc inh,GBA activity
COc1ccccc1CNc1ncnc2ccc(-c3ccccc3C#N)cc12,.,?,?,-0.3%[2.29 µM],.
O=C(c1ccco1)N1C(=O)c2cccc3cccc1c23,>57,7.2%,0.0%,1.3%,?
O=C(CN1CCCCCC1)OCCN=C1NS(=O)(=O)c2ccccc21,>57,4.1%,-3.6%,-0.8%,>76.9
N#Cc1cccc(NC(=O)Nc2cccs2)c1,.,0.6%,-6.7%,-21.1%,>76.9
COc1ccccc1N1CCN(Cc2nc(N)nc(Nc3ccccc3)n2)CC1,>57,0.7%,2.2%,-1.9%,4.8*
Cc1nnc(SC(C)C(=O)Nc2ccc3c(c2)OCCO3)s1 (stereo not given),>57,2.5%,1.6%,-3.6%,>76.9
C=C(C)CSc1nnc(-c2cccc(S(=O)(=O)N(C)C)c2)n1-c1cc(OC)ccc1OC,>57,?,12.6µM*,-9.3%,.
O=C(Cn1cnc2ccccc2c1=O)Nc1ccc2c(c1)OCCO2,i,3.9%,-1.3%,12.6µM*,>76.9
CCCC[C@@H]1C[C@H]1C(NC(=O)c1ccco1)c1ccc(Cl)cc1 (stereo not given in full),.,?,15.8µM*,.,.
O=S(=O)(c1cccs1)N1CN(CC2CCCO2)c2nc3ccccc3nc21 (stereo not given),>57,25.1µM*,19.5%,0.4%,>76.9
CN(C)c1ncc2nc(-c3ccccc3)c(=O)n(C)c2n1,.,1.0%,11.1%,-24.7%[11.4 µM],.
O=C(CSc1nc2ccccc2[nH]1)Nc1ccc2c(c1)OCCO2,.,.,45.7%,25.1µM*,>76.9
Cc1ccccc1-n1c(C)nc2ccccc21,.,25.1µM*,27.7%,1.3%,.
COc1ccc2[nH]cc(CCNc3ncnc4ccc(-c5ccccc5C#N)cc34)c2c1,.,-0.1%,-16.4%,-4.4%[2.29 µM],.
CC(=NCC(=O)O)c1ccccc1,.,-2.3%[11.4 µM],2.0%[11.4 µM],-0.9%[11.4 µM],.
COc1ccccc1-c1cc(-n2ccnc2)ncn1,.,?,31.6µM*,0.1%[2.29 µM],.
S=c1nc(-c2ccccc2)n(CCN2CCOCC2)c2c1CCCC2,>57,1.9%,0.4%,3.5%,>76.9
OC[C@@H]1O[C@@H](n2cnc3c(Nc4ccccc4)ncnc32)[C@@H](O)[C@H]1O,.,?,?,-11.2%,.
COC(=O)c1c(C)[nH]c(C(=O)COC(=O)Cc2ccc3c(c2)OCCO3)c1C,>57,?,?,-1.5%,14.6*
COc1ccc(NC(=O)c2cc3n(n2)C(C(F)(F)F)CC(c2ccco2)N3)cc1 (stereo not given),>57,-7.0%,-1.0%,-5.0%,>76.9
Cc1ccccc1-c1nnc(-c2ccc(Br)cc2)o1,4.4*,?,3.16µM*,-1.3%,>76.9
C=C/C(=C\C)C[C@@H](CC(=O)N[C@@H](CCC(=O)O)CC(=O)O)NC(=O)[C@@H]1CNCC[C@H]1NC(=O)C[C@@H](NC(=O)C[C@H](Cc1ccccc1)NC(=O)[C@@H]1CCCC[C@H]1N)C(C)C,.,4.8%,-3.0%,.,.
Cc1ccn2c(CCc3nnc4cc(C)ccn34)nnc2c1,.,-0.2%[11.4 µM],9.0%[11.4 µM],3.0%[11.4 µM],.
COc1ccc(OC)c2sc(N3CCN(c4ccccc4)CC3)nc12,?,-13.9%,-10.6%,25.1µM*,>76.9
COc1ccc2[nH]cc(CCNc3ncncc3-c3ccccc3Cl)c2c1,.,?,?,-1.6%[2.29 µM],.
COc1ccc(-c2cn3cc(C)ccc3n2)cc1OC,1.76*,11.5%,17.1%,2.51µM*,.
CNc1ncncc1-c1ccc(C(=O)N(C)C)cc1,.,-1.9%,-3.0%,-2.5%[2.29 µM],.
Cc1nc2cnc(N3CCN(C)CC3)nc2n(C)c1=O,.,2.7%,17.9%,0.9%[11.4 µM],.
COc1ccccc1CNc1ncnc2ccc(-c3ccccc3OC)cc12,.,12.6µM*,20.1%,-3.7%[2.29 µM],.
Cc1ccc(CCNC(=O)c2coc3nc4ccccc4nc23)cc1,>57,?,20µM*,1.2%,?
